A number with no mark means an inactive call. Inconclusive results are not listed. Calls of active or inactive are those of the source. The call rests on the fitted dose curve; in most records, active means well fitted curve in the direction sought with a large enough effect; inconclusive means small, poorly fitted or top-dose-only effect, or another doubt; inactive means no such curve, though single readings can be large; an effect the other way counts as inactive or inconclusive.
Biological target: Cytochrome P450 3A4 (Homo sapiens) (UniProt P08684)
Sequence (P08684 whole entry, looked up): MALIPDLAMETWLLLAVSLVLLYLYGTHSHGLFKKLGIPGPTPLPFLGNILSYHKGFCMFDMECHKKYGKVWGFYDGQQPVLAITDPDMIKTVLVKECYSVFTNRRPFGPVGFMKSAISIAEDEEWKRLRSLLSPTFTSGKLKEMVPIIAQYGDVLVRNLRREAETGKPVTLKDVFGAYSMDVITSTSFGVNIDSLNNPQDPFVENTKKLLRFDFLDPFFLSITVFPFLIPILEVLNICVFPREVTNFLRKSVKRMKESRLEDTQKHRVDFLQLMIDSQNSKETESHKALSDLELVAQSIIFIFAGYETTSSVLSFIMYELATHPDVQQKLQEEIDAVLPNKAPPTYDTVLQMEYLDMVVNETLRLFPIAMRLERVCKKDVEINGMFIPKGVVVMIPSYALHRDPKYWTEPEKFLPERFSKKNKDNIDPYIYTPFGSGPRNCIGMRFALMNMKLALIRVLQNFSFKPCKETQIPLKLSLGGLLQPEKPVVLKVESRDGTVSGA
Test: qHTS Assay for Inhibitors and Substrates of Cytochrome P450 3A4 (AID 884); further: nearly all actives have a fitted effect of over 50% in size; further: potency means the concentration at half of the fitted maximal effect; on activity change, negative = inhibition: on the % scale 0 is the no-effect control and ±100 the full control effect
Conditions: recombinant CYP3A4, Luciferin-PPXE luminescence; series mostly up to 57.1 µM; activity change, negative = inhibition: at the top concentration
Method in brief: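 Luminescent readout of luciferin produced by CYP3A4 (20 nM) dealkylation of Luciferin-PPXE, 25 uM (its KM). NADPH-driven reaction ran 60 min at RT after 10 min compound preincubation; data scaled to 57 uM ketoconazole as 100% inhibition.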

SMILES | Potency | activity change, negative = inhibition [%]
O=S(=O)(c1ccccc1)N1CCC2(CCCN(Cc3nccs3)C2)CC1 | 3160 nM (active) | –
Cn1cccc1C(=O)N1CCC2(CCN(Cc3nccs3)CC2)CC1 | – | 59.7
Cc1cnc(CNc2nc(-c3ccc4c(c3)OCO4)nc3ccccc23)cn1 | 794 nM (active) | –

Biological target: Cytochrome P450 3A4 (Homo sapiens) (UniProt P08684)
Test: qHTS Assay for Activators of Cytochrome P450 3A4 (AID 885); further: nearly all actives have a fitted effect of over 65% in size
Conditions: recombinant CYP3A4, Luciferin-PPXE luminescence, 60 min; series mostly up to 57.1 µM; activity change, positive = activation: at the top concentration
Method in brief: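 CYP3A4 activity: Luciferin-PPXE O-dealkylation, 25uM substrate, 200mM KPO4, RT throughout. Read-out is luciferase luminescence; higher values reflect activation.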

SMILES | activity change, positive = activation [%]
O=S(=O)(c1ccccc1)N1CCC2(CCCN(Cc3nccs3)C2)CC1 | -87.4
N#Cc1cccc(NC(=O)N2CCCC3(CCN(C(=O)c4csnn4)CC3)C2)c1 | -44.1
Cn1cccc1C(=O)N1CCC2(CCCN(c3ccccn3)C2)CC1 | -49.7
N#Cc1cccc(NC(=O)N2CCCC3(CCN(C(=O)c4cccc(F)c4)CC3)C2)c1 | -64.2
O=C(c1cnccn1)N1CCC2(CCCN(Cc3nccs3)C2)CC1 | -67.9
N#Cc1ccc(CN2CCCC3(CCN(S(=O)(=O)c4ccccc4)CC3)C2)cc1 | -86.4
O=S(=O)(c1ccccc1)N1CCC2(CCCN(Cc3ccncc3)C2)CC1 | -88.7
CN(C)c1ccc(-c2nc(NC3CCNCC3)c3ccccc3n2)cc1 | -33.6
N#Cc1cccc(NC(=O)N2CCCC3(CCN(C(=O)c4cc(C(F)(F)F)cc(C(F)(F)F)c4)CC3)C2)c1 | -82
O=C(c1ccncc1)N1CCC2(CCCN(Cc3ccccc3)C2)CC1 | -81.4
CNc1nc(-c2ccc(N(C)C)cc2)nc2ccccc12 | -61.8
O=C(c1cc(C(F)(F)F)cc(C(F)(F)F)c1)N1CCC2(CCCN(Cc3ccncc3)C2)CC1 | -58.6
Cc1cnc(CNc2nc(-c3ccc4c(c3)OCO4)nc3ccccc23)cn1 | -88.2
O=C(c1ccco1)N1CCC2(CCCN(Cc3ccccc3)C2)CC1 | -31.3
O=C(Oc1ccccc1)N1CCC2(CCCN(c3ccc(-c4ccccc4)cc3)C2)CC1 | -67
CC(=O)N1CCC[C@@]2(CCN(c3ccccc3)C2)C1 | -49.8

Biological target: Cytochrome P450 2D6 (Homo sapiens) (UniProt P10635)
Sequence (P10635 whole entry, looked up): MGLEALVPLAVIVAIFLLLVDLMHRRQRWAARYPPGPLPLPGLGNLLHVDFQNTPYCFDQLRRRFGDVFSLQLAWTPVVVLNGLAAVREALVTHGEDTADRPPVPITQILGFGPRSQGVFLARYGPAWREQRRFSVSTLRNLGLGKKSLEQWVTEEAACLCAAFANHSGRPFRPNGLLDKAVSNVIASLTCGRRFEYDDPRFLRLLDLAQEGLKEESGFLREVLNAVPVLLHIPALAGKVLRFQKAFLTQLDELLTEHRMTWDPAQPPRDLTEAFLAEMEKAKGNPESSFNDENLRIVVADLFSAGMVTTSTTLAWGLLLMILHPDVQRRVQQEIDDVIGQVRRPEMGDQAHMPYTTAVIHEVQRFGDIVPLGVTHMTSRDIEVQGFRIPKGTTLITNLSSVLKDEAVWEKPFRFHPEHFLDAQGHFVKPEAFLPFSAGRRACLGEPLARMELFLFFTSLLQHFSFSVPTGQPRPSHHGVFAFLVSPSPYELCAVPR
Test: qHTS Assay for Inhibitors and Substrates of Cytochrome P450 2D6 (AID 891); further: potency means the concentration at half of the fitted maximal effect; nearly all actives have a fitted effect of over 60% in size
Conditions: recombinant CYP2D6, luciferin-ME EGE luminescence; series mostly up to 57.1 µM; activity change, negative = inhibition: at the top concentration
Method in brief: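 Luminescent read-out of luciferin formed by 5 nM human CYP2D6 demethylating 30 uM Luciferin-ME EGE (Km level) over 60 min at room temperature after NADPH regeneration addition. Data normalized to full inhibition by 1.43 uM quinidine.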

SMILES | Potency
O=C(c1cnccn1)N1CCC2(CC1)CN(Cc1cc(C(F)(F)F)cc(C(F)(F)F)c1)C2 | 398 nM (active)
O=C(c1cnccn1)N1CCC2(CCCN(Cc3nccs3)C2)CC1 | 7940 nM (active)
N#Cc1ccc(CN2CCCC3(CCN(S(=O)(=O)c4ccccc4)CC3)C2)cc1 | 631 nM (active)
O=S(=O)(c1ccccc1)N1CCC2(CC1)CN(Cc1ccccc1)C2 | 158 nM (active)
COc1ccccc1CN1CCC2(CCNCC2)CC1 | 31.6 nM (active)
